Measured values: PubChem BioAssay
Records with an inconclusive call do not appear. Active and inactive are the calls of the source.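 The calls were made as follows, unless noted: active = normalized viability below 100% at a tested concentration; inactive = the rest.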

Assays:
[1] = growth inhibition of DIPG glioma cells, dose response, cell-based, SU-DIPG-XVII, MIPE5.0, CellTiter-Glo, qHTS (AID 1347060; cut-off not given, nearly all actives have AC50 up to about 26 µM;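 as to AC50: cells exposed to compound for 48 hours before viability readout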); conditions: SU-DIPG-XVII viability, CellTiter-Glo ATP luminescence
[2] = growth inhibition of DIPG glioma cells, dose response, cell-based, SU-DIPG-XIII, MIPE5.0, CellTiter-Glo, qHTS (AID 1347064; cut-off not given, nearly all actives have AC50 up to about 23 µM;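 as to AC50: cells exposed to compound for 48 hours before the viability read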); conditions: SU-DIPG-XIII viability, CellTiter-Glo ATP luminescence
[3] = viability loss in pontine glioma line – cell-based, SU-DIPG-XXV, MIPE5.0, CellTiter-Glo, qHTS, dose response (AID 1347065; cut-off not given, nearly all actives have AC50 up to about 26 µM;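 also: cells exposed to compound for 48 hours before ATP readout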); conditions: CellTiter-Glo ATP luminescence
[4] = JHH-DIPG-1 glioma cell viability, MIPE5.0 library, CellTiter-Glo luminescence, qHTS (AID 1347067; cut-off not given, nearly all actives have AC50 up to about 26 µM;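 also: cells exposed to compound for 48 hours before readout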); conditions: JHH-DIPG-1 glioma viability, CellTiter-Glo ATP luminescence
[5] = SU-DIPG-XXV glioma cell viability, MIPE5.0 library, qHTS (AID 1347068; cut-off not given, nearly all actives have IC50 up to about 30 µM;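 as to IC50: cells exposed to compound for 48 hours before viability readout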)
[6] = sensitizers of A549 cells to miR-34 induction, primary screen, imaging, A549 dox-inducible miR-34, nuclei and caspase counts (AID 1347080;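 active = compounds whose cell count with miR-34 switched on is under 0.7 times the count with it off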); conditions: A549 miR-34 inducible, Hoechst nuclei count, 48 h
[7] = survival rescue of mitochondrial mutant cells in low glucose, primary screen, MELAS cybrids, Rieske KO mouse fibroblasts, CellTiter-Glo (AID 1508586;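 active = mean z-score across replicates of 1.96 or higher in either the MELAS or the Rieske mutant cell line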;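 also: z relative to plate mean and SD of compound and empty wells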)
[8] = ovarian cancer cell viability with rucaparib, profiling panel, oncology-focused library, rucaparib conditional (AID 1508598); conditions: patient-derived ovarian cancer cells, CellTiter-Glo viability, 144 h, stronger effect = lower value
[9] = stronger effect = lower value, cell number ratio, induced over uninduced
[10] = measured here: relative caspase fold change +Dox/-Dox
[11] = measured here: total cells with miR-34 induction, stronger effect = lower value
[12] = measured here: total cells without miR-34 induction
[13] = MELAS cybrid survival, CellTiter-Glo 48 h, stronger effect = higher value
[14] = Rieske KO mouse fibroblast survival, CellTiter-Glo 72 h

COc1cc(N2CCC(N)CC2)ccc1Nc1ncc(Cl)c(-c2c[nH]c3ccccc23)n1
inactive: fold change [6, 9] 0.915 | z-score [7, 13] 0.226
-0.504: z-score [7, 14]
0.405: fold change [6, 10]
active: AC50 [1] 525 nM | AC50 [2] 263 nM | AC50 [3] 209 nM | AC50 [4] 525 nM | IC50 [5] 742 nM
2100: cell count [6, 12]
1920: cell count [6, 11]

C=C1C[C@@H]2CC[C@@]34C[C@H]5O[C@H]6[C@@H](O3)[C@H]3O[C@H](CC[C@@H]3O[C@H]6[C@H]5O4)CC(=O)C[C@@H]3[C@@H](OC)[C@@H](C[C@H](O)CN)O[C@H]3C[C@H]3O[C@@H](CC[C@@H]1O2)C[C@@H](C)C3=C
active: AC50 [1] 2.7 nM | AC50 [2] 42.8 nM | AC50 [3] 1.21 nM | AC50 [4] 9.59 nM | IC50 [5] 9.59 nM

COc1cc(N2CCC(N(C)C)CC2)ccc1Nc1ncc(Cl)c(Nc2ccccc2P(C)(C)=O)n1
inactive: fold change [6, 9] 1.01
active: AC50 [1] 1050 nM | AC50 [2] 934 nM | AC50 [3] 417 nM | AC50 [4] 1660 nM | IC50 [5] 1860 nM | z-score [7, 13] 3.7
-0.471: z-score [7, 14]
0.883: fold change [6, 10]
1580: cell count [6, 12]
1590: cell count [6, 11]

CC(C)C(=O)OCC(=O)[C@@]12O[C@H](C3CCCCC3)O[C@@H]1C[C@H]1[C@@H]3CCC4=CC(=O)C=C[C@]4(C)[C@H]3[C@@H](O)C[C@@]12C
active: AC50 [1] 13200 nM | AC50 [2] 13200 nM | AC50 [3] 8330 nM | AC50 [4] 2950 nM | IC50 [5] 14800 nM
1.73: z-score [7, 14]
inactive: z-score [7, 13] -0.376

C=CC(=O)Nc1cccc(Nc2nc(Nc3ccc(N4CCN(C(C)=O)CC4)cc3OC)ncc2C(F)(F)F)c1
2040: cell count [6, 11]
active: AC50 [1] 1480 nM | AC50 [2] 1660 nM | AC50 [3] 742 nM | AC50 [4] 1860 nM | IC50 [5] 1320 nM
1.83: z-score [7, 14]
0.348: fold change [6, 10]
2210: cell count [6, 12]
inactive: fold change [6, 9] 0.925 | z-score [7, 13] -0.595

CNCCn1c(=O)c2cc(OC)c(OC)cc2c2cnc3cc4c(cc3c21)OCO4
active: AC50 [1] 21.5 nM | AC50 [2] 1710 nM | AC50 [3] 1520 nM | AC50 [4] 481 nM
inactive: outcome [5]

COc1cc(Nc2nc3ccccc3nc2NS(=O)(=O)c2ccc(NC(=O)c3ccc(C)c(OC)c3)cc2)cc(OC)c1
inactive: outcome [1] | outcome [2] | outcome [3] | outcome [4] | outcome [5] | fold change [6, 9] 0.923 | z-score [7, 13] -0.401 | viability ([8]; at 0.000305 µM, OCI-C5x cells, without rucaparib) 109% | viability ([8]; at 0.00122 µM, OCI-C5x cells, with rucaparib 10 µM, 100% = cells with rucaparib alone) 114% | viability ([8]; at 0.00122 µM, OCI-C5x cells, without rucaparib) 112% | viability ([8]; at 0.00122 µM, OCI-P5x cells, with rucaparib 20 µM, 100% = cells with rucaparib alone) 104% | viability ([8]; at 0.00488 µM, OCI-C5x cells, with rucaparib 10 µM, 100% = cells with rucaparib alone) 110% | viability ([8]; at 0.00488 µM, OCI-C5x cells, without rucaparib) 112% | viability ([8]; at 0.00488 µM, OCI-P5x cells, with rucaparib 20 µM, 100% = cells with rucaparib alone) 103% | viability ([8]; at 0.00488 µM, OCI-P5x cells, without rucaparib) 101% | viability ([8]; at 0.0195 µM, OCI-C5x cells, with rucaparib 10 µM, 100% = cells with rucaparib alone) 106% | viability ([8]; at 0.0195 µM, OCI-C5x cells, without rucaparib) 109% | viability ([8]; at 0.0195 µM, OCI-P5x cells, with rucaparib 20 µM, 100% = cells with rucaparib alone) 101% | viability ([8]; at 0.0195 µM, OCI-P5x cells, without rucaparib) 107% | viability ([8]; at 0.0781 µM, OCI-C5x cells, with rucaparib 10 µM, 100% = cells with rucaparib alone) 118% | viability ([8]; at 0.0781 µM, OCI-C5x cells, without rucaparib) 114% | viability ([8]; at 0.0781 µM, OCI-P5x cells, with rucaparib 20 µM, 100% = cells with rucaparib alone) 109% | viability ([8]; at 0.0781 µM, OCI-P5x cells, without rucaparib) 108% | viability ([8]; at 0.313 µM, OCI-C5x cells, with rucaparib 10 µM, 100% = cells with rucaparib alone) 108% | viability ([8]; at 0.313 µM, OCI-C5x cells, without rucaparib) 116% | viability ([8]; at 0.313 µM, OCI-P5x cells, with rucaparib 20 µM, 100% = cells with rucaparib alone) 107% | viability ([8]; at 0.313 µM, OCI-P5x cells, without rucaparib) 104% | viability ([8]; at 1.25 µM, OCI-C5x cells, with rucaparib 10 µM, 100% = cells with rucaparib alone) 106% | viability ([8]; at 1.25 µM, OCI-C5x cells, without rucaparib) 120% | viability ([8]; at 1.25 µM, OCI-P5x cells, without rucaparib) 108% | viability ([8]; at 5 µM, OCI-C5x cells, with rucaparib 10 µM, 100% = cells with rucaparib alone) 111% | viability ([8]; at 5 µM, OCI-C5x cells, without rucaparib) 121% | viability ([8]; at 5 µM, OCI-P5x cells, without rucaparib) 111%
1.03: fold change [6, 10]
7550: cell count [6, 11]
0.479: z-score [7, 14]
8180: cell count [6, 12]
active: viability ([8]; at 0.000305 µM, OCI-C5x cells, with rucaparib 10 µM, 100% = cells with rucaparib alone) 98.9% | viability ([8]; at 0.000305 µM, OCI-P5x cells, with rucaparib 20 µM, 100% = cells with rucaparib alone) 91.1% | viability ([8]; at 0.000305 µM, OCI-P5x cells, without rucaparib) 95.8% | viability ([8]; at 0.00122 µM, OCI-P5x cells, without rucaparib) 98.9% | viability ([8]; at 1.25 µM, OCI-P5x cells, with rucaparib 20 µM, 100% = cells with rucaparib alone) 90.5% | viability ([8]; at 5 µM, OCI-P5x cells, with rucaparib 20 µM, 100% = cells with rucaparib alone) 92.1%
